Assay results published in PubChem BioAssay (NCATS).
Where “and” joins values, the source holds several entries; their conditions need not be identical. Equal values may be shown once. Inconclusive results are not listed. Entries that show only a call come without a potency. Calls of active or inactive are those of the source. The call rests on the fitted dose curve; in most records, active means well fitted curve in the direction sought with a large enough effect; inconclusive means small, poorly fitted or top-dose-only effect, or another doubt; inactive means no such curve, though single readings can be large; an effect the other way counts as inactive or inconclusive.

How the values were obtained:
[1] = qHTS assay for measurement of the activity of small molecule inhibitors on Zika virus induced Caspase-3 activity in human astrocytoma cells (AID 1224859)
Procedure, shortened: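 A cell-based luminescent caspase-3/7 assay used SNB-19 cells infected with ZIKV (2 FFU/cell) for 6 h following 1 h compound pretreatment.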

[2] = qHTS assay to identify small molecule inhibitors of chordoma cells - UCH-1 (AID 1259355); further: nearly all actives have a fitted effect of over 55% in size; further: potency means the concentration at half of the fitted maximal effect; series mostly up to about 46 µM
Procedure, shortened: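 Cells (800/well) were seeded and left overnight at 37 C, 5% CO2, then treated with drugs at 15 concentrations plus a combination mix of auranofin, camptothecin, doxorubicin, rubitecan and topotecan. Viability after 48hr was read by CellTiter-Glo luminescence.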

[3] = qHTS assay to identify small molecule inhibitors of chordoma cells - UCH-2 (AID 1259356); further: potency means the concentration at half of the fitted maximal effect
[4] = P-glycoprotein substrates identified in KB-8-5-11 adenocarcinoma cell line, qHTS therapeutic library screen (AID 1346987); further: nearly all actives have a fitted effect of over 65% in size; further: potency means the concentration at half of the fitted maximal effect
Procedure, shortened: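 Steps: plate 500 KB-8-5-11 cells/well in DMEM + 10% FCS (colchicine removed); pin compounds in dose-response; incubate 72 h, 37 degree C, 5% CO2; add CellTiter-Glo, 5 min; read luminescence.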

[5] = qHTS of pediatric cancer cell lines to identify multiple opportunities for drug repurposing: Primary screen for BT-37 cells (AID 1347094); further: potency means the concentration at half of the fitted maximal effect
Procedure, shortened: (§1)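 Readout: CellTiter-Glo luminescence, 48 h treatment. Controls DMSO (neutral) and bortezomib 2.3 µM final (positive). Potency and efficacy taken from primary-screen concentration-response curves.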

[6] = NS1 protein of Zika virus - qHTS assay to identify small molecule inhibitors in human HEK 293 cells (AID 1347053); further: series mostly up to about 46 µM; nearly all actives have a fitted effect of over 55% in size
Procedure, shortened: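 HEK 293 cells, seeded 20 h at 37 C, were pretreated with compound 1 h, then infected with ZIKV MR766 (MOI = 0.5) for 24 h. NS1 was read by TR-FRET with two anti-NS1 antibodies, normalized to uninfected and infected wells.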

[7] = qHTS of pediatric cancer cell lines to identify multiple opportunities for drug repurposing: Primary screen for TC32 cells (AID 1347089); further: nearly all actives have a fitted effect of over 60% in size; further: potency means the concentration at half of the fitted maximal effect
Procedure, shortened: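 qHTS, TC32, 48 h drug treatment, CellTiter-Glo luminescence as a proxy for metabolically active cells; primary top concentration 46 µM (MIPE 11-pt, NPC 8-pt); confirmatory 11-pt.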

[8] = qHTS of pediatric cancer cell lines to identify multiple opportunities for drug repurposing: Primary screen for DAOY cells (AID 1347090); further: nearly all actives have a fitted effect of over 55% in size; further: potency means the concentration at half of the fitted maximal effect
Procedure, shortened: (§2)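 Viability measured as metabolically active cells via CellTiter-Glo luminescence following 48 hours of compound exposure, 11-point dilutions in confirmatory testing. 500-1,000 cells/well plated 5 hours before dosing; controls were DMSO and 2.3 µM bortezomib.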

[9] = qHTS of pediatric cancer cell lines to identify multiple opportunities for drug repurposing: Primary screen for SJ-GBM2 cells (AID 1347091); further: potency means the concentration at half of the fitted maximal effect
Procedure, shortened: as §2

[10] = qHTS of pediatric cancer cell lines to identify multiple opportunities for drug repurposing: Primary screen for A673 cells (AID 1347092); further: nearly all actives have a fitted effect of over 45% in size; further: potency means the concentration at half of the fitted maximal effect
Procedure, shortened: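 Luminescence from CellTiter-Glo, taken after 15 min at room temperature, served as the proxy for metabolically active cells following 48 h treatment. Both potency and efficacy were taken from curves fitted to the titration data.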

[11] = qHTS of pediatric cancer cell lines to identify multiple opportunities for drug repurposing: Primary screen for SK-N-MC cells (AID 1347093); further: potency means the concentration at half of the fitted maximal effect
Procedure, shortened: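 Metabolically active cells were quantified by ATP-dependent luminescence (CellTiter-Glo, 15 min at room temperature) following 48 h treatment. Cells had been plated at 500-1,000 per well and settled for 5 h beforehand.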

[12] = qHTS of pediatric cancer cell lines to identify multiple opportunities for drug repurposing: Primary screen for NB-EBc1 cells (AID 1347095); further: potency means the concentration at half of the fitted maximal effect
Procedure, shortened: as §1

SMILES	outcome [1]	Potency [2]	Potency [3]	Potency [4]	Potency [5]	Potency [6]	Potency [7]	Potency [8]	Potency [9]	Potency [10]	Potency [11]	Potency [12]
CCCCCN=C(N)N/N=C/c1c[nH]c2ccc(OC)cc12	inactive	inactive	inactive	inactive	24.6 µM (active)							
Cc1cc2c(OCC(CNC(C)(C)C)OC(=O)c3ccccc3)cccc2[nH]1 (centres undefined)	inactive	inactive	inactive		inactive	inactive	inactive	inactive	inactive	inactive	inactive	inactive
O=C(NC1CCN(CCc2c[nH]c3ccccc23)CC1)c1ccccc1	inactive	inactive	inactive		inactive	inactive	inactive	inactive	inactive	inactive	inactive	inactive
OC(C#CCN1CCCC1)(c1ccccc1)c1ccccc1	inactive	inactive	inactive		inactive	inactive	inactive	inactive	inactive	inactive	inactive	inactive
NC(=O)C1(N2CCCCC2)CCN(CCCC(=O)c2ccc(F)cc2)CC1	inactive	inactive	inactive		inactive	inactive	inactive	inactive	inactive	inactive	inactive	inactive
NC(N)=NN=C(/C=C/c1ccc([N+](=O)[O-])o1)/C=C/c1ccc([N+](=O)[O-])o1	inactive	10 µM (active)	16.4 µM (active)	4.61 µM (active)	11 µM (active)		6.64 µM (active)	10.6 µM (active)		1.06 µM (active)		5.31 µM (active)
CCCCCCCCCCCCCC[N+](C)(C)Cc1ccccc1	inactive	inactive	inactive	inactive	24.6 µM (active)				21.1 µM (active)	13.3 µM (active)	11.9 µM (active)	
C#C[C@]1(O)CC[C@H]2[C@@H]3CCC4=CC(=O)CC[C@@H]4[C@H]3CC[C@@]21CC	inactive	inactive	inactive		inactive	inactive	inactive	inactive	inactive	inactive	inactive	inactive
COc1ccccc1N1CCN(CCCCNC(=O)c2ccc(-c3ccc(C(C)=O)cc3)cc2)CC1	inactive	inactive	inactive		inactive	inactive	inactive	inactive	inactive	inactive	inactive	inactive
Cc1c(-c2ccccc2)oc2c(C(=O)OCCN3CCCCC3)cccc2c1=O	inactive	inactive	inactive		inactive	inactive	inactive	inactive	inactive	inactive	inactive	inactive
CCC1Nc2cc(Cl)c(S(N)(=O)=O)cc2S(=O)(=O)N1 (centres undefined)	inactive	inactive	inactive		inactive	inactive	inactive	inactive	inactive	inactive	inactive	inactive
CC[C@]12CCCN3CCc4c(n(c5ccccc45)C(=O)C1)[C@@H]32	inactive	inactive	inactive	5.56 µM (active) and 5.8 µM (active)		inactive			5.96 µM (active)	10.6 µM (active)	5.96 µM (active)	1.88 µM (active)
O=C1C(O)=C(O)C(=O)C(O)=C1O	inactive	inactive	inactive		inactive	inactive	inactive	inactive	inactive	inactive	inactive	inactive
CCN(CC)CCOc1ccccc1C(=O)CCc1ccccc1	inactive	inactive	inactive		inactive	inactive	inactive	inactive	inactive	inactive	inactive	inactive
Nc1ccc(S(=O)(=O)NCc2ccccc2)cc1	inactive	inactive	inactive		inactive	inactive	inactive	inactive	inactive	inactive	inactive	inactive
CCCCCCCCCCCCCC(=O)OC(C)C	inactive	inactive	inactive		inactive	inactive	inactive	inactive	inactive	inactive	inactive	inactive
CCCCCCCCCCCCOCCOCCOCCOCCOCCOCCOCCOCCOCCO	inactive	inactive	inactive	3.26 µM (active)	19.5 µM (active)	inactive		16.8 µM (active)		21.1 µM (active)		21.1 µM (active)
N#C/C(=C1\SCC(c2ccccc2Cl)S1)n1ccnc1 (centres undefined)	inactive	inactive	inactive		inactive	inactive	inactive	inactive	inactive	inactive	inactive	inactive
O=C1C(=O)c2ccccc2C(O)=C1C1CCC(c2ccc(Cl)cc2)CC1 (centres undefined)	inactive	inactive	inactive		inactive	inactive	inactive	inactive	inactive		inactive	
O=C(NCCc1c[nH]c2ccccc12)c1cccnc1	inactive	inactive	inactive	inactive	inactive		inactive	inactive	inactive	inactive	inactive	inactive
C[N+]12CCC(CC1)C(OC(=O)C(O)(c1ccccc1)c1ccccc1)C2 (centres undefined)	inactive	inactive	inactive		inactive	inactive	inactive	inactive	inactive	inactive	inactive	inactive
CC(C)Cn1cnc2c1c(=O)n(C)c(=O)n2C	inactive	inactive	inactive		inactive	inactive	inactive	inactive	inactive	inactive	inactive	inactive
O=[N+]([O-])c1cccc(S(=O)(=O)NCCNS(=O)(=O)c2cccc([N+](=O)[O-])c2)c1	inactive	inactive	inactive		inactive	inactive	inactive	inactive	inactive	inactive	inactive	inactive

SMILES	outcome [1]	Potency [2]	Potency [3]	Potency [4]	Potency [5]	Potency [6]	Potency [7]	Potency [8]	Potency [9]	Potency [10]	Potency [11]	Potency [12]
O=C(Oc1cccc2cccnc12)c1ccccc1	inactive	inactive	inactive	inactive	inactive		1.67 µM (active)		inactive	0.001 µM (active)	9.44 µM (active)	
Cc1cc(C)cc(OCC2CNC(=O)O2)c1 (centres undefined)	inactive	inactive	inactive		inactive	inactive	inactive	inactive	inactive	inactive	inactive	inactive
CC(=O)Nc1ccc(CC(=O)O)cc1	inactive	inactive	inactive		inactive	inactive		inactive	inactive	inactive	inactive	inactive
CCOc1cc(OCC)c(C(=O)CCC(=O)O)cc1OCC	inactive	inactive	inactive		inactive	inactive		inactive	inactive	inactive	inactive	inactive
CCc1oc2ccccc2c1C(=O)c1cc(I)c(O)c(I)c1	inactive	inactive	inactive		inactive	inactive	inactive			inactive		
CCCCc1cc2ccccc2c(OCCN(C)C)n1	inactive	inactive	inactive			inactive		inactive	inactive	inactive		inactive
CCN(CC)CCNC(=O)COc1ccc(OC)cc1	inactive	inactive	inactive		inactive	inactive		inactive	inactive		inactive	inactive
CC(CNC1CCCCC1)OC(=O)c1ccccc1 (centres undefined)	inactive	inactive	inactive		inactive	inactive	inactive	inactive	inactive		inactive	inactive
COc1cc(N)c(Cl)cc1C(=O)NC1CCN(Cc2ccccc2)CC1	inactive	inactive	inactive		inactive	inactive	inactive	inactive	inactive		inactive	inactive
CC(C)(C)NCC(O)COc1cccc2c1C[C@H](O)[C@H](O)C2 (some centres undefined)	inactive	inactive	inactive		inactive	inactive		inactive	inactive	inactive	inactive	inactive
NC(=O)n1c(O)c(C(=O)c2cccs2)c2cc(Cl)ccc21	inactive	inactive	inactive			inactive	inactive		15 µM (active)		26.6 µM (active)	16.8 µM (active)
COc1cc(NS(=O)(=O)c2ccc(N)cc2)ncn1	inactive	inactive	inactive		inactive	inactive		inactive	inactive	inactive	inactive	inactive
C[C@@]12C(=O)OC(=O)[C@]1(C)C1CCC2O1	inactive	0.501 µM (active)	0.698 µM (active)				6.64 µM (active)	3.35 µM (active)	2.37 µM (active)	6.68 µM (active)	2.37 µM (active)	2.37 µM (active)
O=c1[nH]c(=O)n([C@H]2C[C@H](O)[C@@H](CO)O2)cc1F	inactive	inactive	inactive			inactive	0.264 µM (active)			0.841 µM (active)	6.68 µM (active)	2.37 µM (active)
O=C(O)CCc1nc2ccccc2[nH]1	inactive	inactive	inactive		inactive	inactive		inactive	inactive		inactive	inactive
Cc1cc(NS(=O)(=O)c2ccc(N)cc2)nc(C)n1	inactive	inactive	inactive		inactive	inactive	inactive	inactive	inactive		inactive	inactive
CNCCCCOc1ccccc1Cc1ccccc1	inactive	inactive	inactive			inactive	inactive	inactive		26.6 µM (active)		inactive
O=[N+]([O-])c1ccc(/C=N\O)o1	inactive	inactive	inactive		inactive	inactive	inactive	inactive	inactive		4.22 µM (active)	inactive
CN(CCCN1c2ccccc2CCc2ccccc21)CC(=O)c1ccc(Cl)cc1	inactive	inactive	inactive		inactive	inactive	inactive	inactive	inactive		inactive	inactive
CCCCNc1ccc(C(=O)OCCOCCOCCOCCOCCOCCOCCOCCOCCOC)cc1	inactive	inactive	inactive			inactive	inactive	inactive	inactive		inactive	inactive
CN1CCN(c2cc3c(cc2F)c(=O)c(C(=O)O)cn3-c2ccc(F)cc2)CC1	inactive	inactive	inactive		inactive	inactive	inactive	inactive	inactive		inactive	inactive
C[C@]12CCC(=O)C=C1C=C[C@@H]1[C@@H]2CC[C@@]2(C)[C@H]1CC[C@@]21CCC(=O)O1	inactive	inactive	inactive		inactive	inactive	inactive		inactive			inactive
